# Screening results deposited in PubChem BioAssay by several laboratories.
# Only some compounds are listed: those with a hit (about 1.9% of all), similar ones and a draw of the others.
# S1P4 antagonist = S1P4 receptor antagonists, primary screen, cell-based | Sphingosine 1-phosphate receptor 4 (Homo sapiens), O95977 | actives 0.26% (n = 220,000) | inhibition, % at 4.98 µM | S1P4-expressing cells, antagonist mode, reporter read-out; in the data active = inhibition above about 29%;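 note: 0% = wells stimulated with agonist and 100% = vehicle wells without agonist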
# Target sequence (O95977 whole entry, looked up): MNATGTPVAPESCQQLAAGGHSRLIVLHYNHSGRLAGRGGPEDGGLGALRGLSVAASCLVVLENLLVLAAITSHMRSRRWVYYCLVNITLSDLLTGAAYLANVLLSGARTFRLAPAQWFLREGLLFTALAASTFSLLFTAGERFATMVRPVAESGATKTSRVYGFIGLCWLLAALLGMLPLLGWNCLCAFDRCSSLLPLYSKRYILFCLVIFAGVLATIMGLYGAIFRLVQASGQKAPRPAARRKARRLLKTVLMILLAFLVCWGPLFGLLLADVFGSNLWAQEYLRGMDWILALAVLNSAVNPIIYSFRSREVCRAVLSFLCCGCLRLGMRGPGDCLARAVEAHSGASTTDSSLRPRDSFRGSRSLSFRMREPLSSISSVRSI
# Pf gametocyte = late stage P. falciparum gametocyte viability inhibitors, primary screen, ATP luminescence, HTS; actives 0.065% (n = 150,000); P. falciparum stage V gametocytes, 24 h; inhibition, % at 10.9 µM;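 active = inhibition above the mean plus 3 SD of compounds within the control limits, set per campaign, cut at about 38% in these data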;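 note: 0% = DMSO wells and 100% = medium only without gametocytes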
# PGE2 EP2 inh = human EP2 receptor antagonists, primary screen, TR-FRET cAMP, C6 glioma cells; actives 0.52% (n = 260,000); inhibition, % at 25 µM; C6 glioma cells expressing human EP2; cells stimulated with saturating PGE2;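 active = percent inhibition above 40 after rounding to a whole number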;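 note: rat C6 glioma host cells with rolipram phosphodiesterase inhibitor present; the protocol text gives 20 µM as final concentration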
# S1P3 antag-1 = S1P3 receptor antagonists, primary screen, cell-based; Sphingosine 1-phosphate receptor 3 (Homo sapiens), Q99500; CHO S1P3 NFAT-BLA reporter, FRET fluorescence, antagonist mode; inhibition, % at 4.98 µM; actives 0.27% (n = 170,000); AID 485, 2006;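 active = inhibition above the plate cutoff, the mean inhibition of test wells on that plate plus 3 SD, cut at about 28% in these data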;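 note: cells challenged with S1P at its EC80 of 0.8 µM; blue over green emission ratio from cleaved BLA substrate after 4 h stimulation; 0% = S1P-stimulated wells and 100% = unstimulated DMSO-only wells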
# S1P4 agonist = S1P4 receptor agonists, primary screen, cell-based | Sphingosine 1-phosphate receptor 4 (Homo sapiens), O95977 | S1P4-expressing cell line, agonist reporter assay | activation, % at 4.98 µM | actives 0.35% (n = 220,000) | AID 1509, 2009; in the data active = activation above about 11%;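 note: 0% = DMSO vehicle and 100% = reference agonist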
# EP2 modulator = EP2 receptor modulators, cAMP readout, primary screen, cell-based, HTRF cAMP, PGE2 stimulation; Prostaglandin E2 receptor EP2 subtype (Homo sapiens), P43116; EP2-expressing cells, cAMP HTRF FRET, PGE2 co-stimulation; induction, % at 25 µM; actives 0.83% (n = 260,000);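 active = compounds whose cAMP rise, as percent of the full-agonist control response, exceeds 60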;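 note: rat C6 glioma line stably carrying human EP2 under a CMV promoter; the protocol text gives 20 µM as final concentration; 100% = response of wells given 1 µM PGE2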
# S1P3 antag-2 = S1P3 receptor antagonists, retest, confirmation, cell-based; shares compounds with S1P3 antag-1; CHO S1P3 NFAT-BLA reporter, FRET, antagonist mode; inhibition, % at 4.98 µM; actives 30% (n = 240);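 active = inhibition above the hit threshold that was computed for the earlier primary screen, cut at about 30% in these data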;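 note: 0% = S1P-stimulated wells and 100% = unstimulated DMSO-only wells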
# * = called active by the depositor; . = no result given.
SMILES,S1P4 antagonist,Pf gametocyte,PGE2 EP2 inh,S1P3 antag-1,S1P4 agonist,EP2 modulator,S1P3 antag-2
CCN1/C(=C/c2ccc3cc(C)ccc3[n+]2CC)Sc2cc(C)c(C)cc21,1,1,76*,31*,-2,-54,21
CC(C)CN=Cc1c(O)c([N+](=O)[O-])cc2oc3c(c12)CCCC3,-13,-7,36,10,2,46,.
O=C(Nc1ccccc1N1CCOCC1)c1ccccc1F,.,.,9,.,.,42,.
CCN1/C(=C/C=C/c2oc3ccc(-c4ccccc4)cc3[n+]2CC)Oc2ccc(-c3ccccc3)cc21,10,0,7,31*,1,-69,54*
CN(C(=O)CSc1nc(-c2cccs2)cc(C(F)(F)F)n1)C1CCCCC1,.,.,14,.,.,0,.
Cc1ccc(/C=N/Nc2ccc(C(=O)O)cc2)s1,-30,2,2,42*,1,-1,-3
CNc1nc(OC)nc(N2CCOCC2)n1,-6,.,23,66*,3,18,.
O=C(O)CCC(=O)c1cccc2ccccc12,-3,.,8,-16,-2,19,.
COC(=O)c1c(NC(=O)Cc2ccccc2)sc(C(=O)N2CCOCC2)c1C,.,.,8,.,.,-35,.
O=C(Nc1ccc(-c2cn3ccccc3n2)cc1)c1cc(Br)ccc1O,.,.,45*,.,.,-20,.
Nc1nc(NCc2ccccc2)nc(NCc2ccccc2)c1[N+](=O)[O-],-17,.,4,5,1,31,.
O=C(Nc1ccc(OC(F)F)c(Cl)c1)C(c1ccccc1)c1ccccc1,6,.,5,50*,-2,20,59*
O=C(C1CC(c2ccc(Cl)cc2)=NO1)N1CCOCC1 (stereo not drawn),.,.,8,.,.,-17,.
Cc1cccc(Cn2nc(C(C)(C)C)cc2C(=O)Nc2ccc(F)cc2)c1,4,5,5,37*,1,21,53*
COc1ccc(OC)c(NC(=O)CSc2nncn2N)c1,.,.,14,.,.,21,.
O=C(Nc1ccccc1)N1CCSc2cc(Cl)ccc21,-12,-23,1,.,-3,17,.
Cc1ccc2cc(C(c3nnnn3Cc3ccccc3)N3CCc4ccccc4C3)c(=O)[nH]c2c1 (stereo not drawn),.,.,11,.,.,33,.
Cc1ccc(C)c(S(=O)(=O)N/N=C/c2ccc(N3CCOCC3)cc2)c1,-8,-9,4,30*,1,-3,-9
O=[N+]([O-])c1c(NCc2ccco2)ccc2nonc12,0,-18,7,106*,0,-20,-16
COc1ccc2[nH]c(=O)c(CN(CCc3ccccc3)C(c3nnnn3C(C)(C)C)C(C)C)cc2c1 (stereo not drawn),.,.,6,.,.,15,.
COC(=O)c1ccc(-n2c(C)ccc2-c2ccccc2)cc1,-4,.,10,.,1,60,.
S=C(Nc1ccccc1)N1N=C(c2cccs2)CC1c1cccs1 (stereo not drawn),-12,-22,5,30*,-2,-12,8
CCOc1ccc(OCCOCCOc2ccccc2Cl)cc1,-6,-3,2,8,-2,-42,.
COc1ccc([C@@H](Nc2ccccn2)c2cc(C(C)(C)C)cc(C(C)(C)C)c2O)cc1,.,.,46*,.,.,36,.
CCC(O)C1CCN(C(=O)c2cc(COc3ccc4ncccc4c3)on2)CC1 (stereo not drawn),2,-17,23,33*,-2,-73,8
SMILES,S1P4 antagonist,Pf gametocyte,PGE2 EP2 inh,S1P3 antag-1,S1P4 agonist,EP2 modulator,S1P3 antag-2
O=C(Nc1cccc(-c2cn3ccccc3n2)c1)c1cnccn1,-3,.,17,.,0,-8,.
CN(/N=C/c1cccnc1)C1=NS(=O)(=O)c2ccccc21,0,-8,5,3,3,0,.
CC12CCC(C(=O)N(Cc3ccccc3)Cc3ccccc3)(OC1=O)C2(C)C (stereo not drawn),10,-26,18,.,1,61*,.
COc1ccc(C(c2nnnn2C2CCCCC2)N2CCN(C3CCCCC3)CC2)cc1 (stereo not drawn),.,.,13,.,.,6,.
CCOC(=O)C(C)Oc1cccc2c(=O)n(CC(=O)NCc3ccccc3)ccc12 (stereo not drawn),19,-1,8,37*,0,-17,9
COc1ccc(S(=O)(=O)N(CC(=O)N2CCCC2)c2ccc(Cl)cc2)cc1OC,.,.,9,.,.,8,.
Cc1nc2sc3c(c2c2nnc(SCC(=O)Nc4ccccc4F)n12)CCCC3,.,.,6,.,.,39,.
C=CCn1c(-c2ccccc2)ccc(C#N)c1=O,-9,.,4,.,1,64*,.
COc1ccc2c(c1)c(CC(=O)O)c(C)n2Cc1ccc(F)cc1,.,.,8,.,.,17,.
Cc1ccc(NC(=O)C2(c3ccc([N+](=O)[O-])cc3)CCCC2)cc1,-2,5,5,48*,3,-11,50*
Nc1cccc2cc3ccccc3nc12,.,.,22,.,.,-109,.
COc1ccc(C(=O)CC(CC(=O)c2ccc(OC)cc2)C(=O)O)cc1,.,-1,.,.,.,.,.
O=C1CS/C(=C/C(=O)c2cccc(Cl)c2)N1,-14,3,4,-16,1,-19,.
Cc1n[nH]c(C)c1Cc1c(F)cccc1Cl,-10,-6,-2,7,2,87*,.
O=C(O)CSc1nnc(COc2ccc(Cl)cc2)o1,.,.,9,.,.,-27,.
COc1ccc(C2(O)CCN(CC(=O)Nc3ccc4c(c3)OCO4)CC2)cc1,.,.,2,.,.,-30,.
O=C(Cc1ccc([N+](=O)[O-])cc1)N1N=C2CCCCC2C1(O)C(F)(F)F (stereo not drawn),-11,-28,3,-7,1,72*,.
CC/C(=N/NC(=O)c1ccc(Br)o1)c1ccc(Cl)cc1,-1,.,11,-3,-1,45,.
Cc1ccc(N2C(=O)c3ccccc3C2=O)cc1,14,12,9,-1,-1,10,.
CCOC(=O)N=Nc1c2ccccc2c2nc3no[nH]c3nc12,-8,11,18,31*,1,-70,109*
O=C(Cc1cccs1)Nc1cccc(C(=O)Nc2ccco2)c1,-20,.,23,52*,-3,-18,.
CCOc1cc(S(=O)(=O)NCc2ccncc2)ccc1Cl,-11,3,8,29*,0,-17,20
